The panel holds about 83,000 compounds, 20% with a hit somewhere; the sample as a whole holds those more often.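 Note: values are percent growth. 100 is the growth of untreated cells, values between 100 and 0 indicate rising inhibition; between -100 and 0 indicates cell death.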 Active and inactive are the calls of the source. How the source made its calls: active means growth percent below 10; inactive means the rest.
Assays:
Test in all cases: NCI-60 one-dose screen, 48 h (100 = growth as untreated, 0 = no growth, -100 = all killed)
Conditions in all cases: 10 µM unless noted
[1] = test system: RPMI-8226 leukemia
[2] = test system: OVCAR-8 ovarian
[3] = test system: OVCAR-5 ovarian
[4] = test system: OVCAR-4 ovarian
[5] = test system: SK-OV-3 ovarian
[6] = test system: IGROV1 ovarian
[7] = test system: OVCAR-3 ovarian
[8] = test system: HS 578T breast
[9] = test system: NCI/ADR-RES ovarian
[10] = test system: T-47D breast
[11] = test system: BT-549 breast
[12] = test system: MDA-MB-435 melanoma
[13] = test system: SW-620 colon
[14] = test system: MCF7 breast
[15] = test system: HCT-116 colon
[16] = test system: HCC-2998 colon
[17] = test system: KM12 colon

Measured: growth

CCCNCCC(C)=O
inactive: [1] 108% | [2] 106% | [3] 101% | [4] 107% | [5] 116% | [6] 118% | [7] 116% | [8] 89.9% | [9] 100% | [10] 98.7% | [11] 106% | [12] 94.7% | [13] 97.6% | [14] 106% | [15] 109% | [16] 99.6% | [17] 112%

O=C1Nc2ccccc2/C1=C\c1nc(C2CCN(S(=O)(=O)c3ccc(F)cc3)CC2)n2ccccc12
active: [11] 2.09%
inactive: [1] 94.3% | [2] 18% | [3] 88% | [4] 13.6% | [5] 57.8% | [6] 57% | [7] 58.6% | [8] 19% | [9] 17% | [10] 48.1% | [12] 70.8% | [13] 82.8% | [14] 48.7% | [15] 64.8% | [16] 59.8% | [17] 65.8%

COc1cnc2c(c1)C(=O)c1c-2n(CCCN2CCN(C)CC2)c(=O)c2cc(Cl)ccc12
inactive: [1] 43.5% | [2] 31% | [3] 77.9% | [4] 43.9% | [5] 52.3% | [6] 58.9% | [7] 68.3% | [8] 54.8% | [9] 44.8% | [11] 56.5% | [12] 38% | [14] 20.8% | [15] 32% | [16] 66.8% | [17] 45.5%
active: [13] 1.45%

COc1ccc(CC2c3cc(OC)c(OC)cc3CC[N+]2(C)CCC(=O)OCCCCCOC(=O)CC[N+]2(C)CCc3cc(OC)c(OC)cc3C2Cc2ccc(OC)c(OC)c2)cc1OC (stereo unspecified)
inactive: [1] 96.3% | [2] 96.5% | [3] 103% | [4] 89.8% | [5] 110% | [6] 102% | [7] 95.9% | [8] 93.4% | [9] 78.1% | [10] 94.5% | [11] 103% | [12] 96.7% | [13] 100% | [14] 85.2% | [15] 88.5% | [16] 105% | [17] 101%

CNC(=O)c1c(NC(=O)c2cccc(C(F)(F)F)c2)sc2c1CCC(=O)C2
active: [1] -33% | [2] 8.86% | [3] -22.2% | [4] -81.5% | [5] -5.12% | [6] -24.8% | [7] 3.37% | [9] -7.1% | [11] -14.8% | [12] 4.37% | [13] -17.8% | [14] 0.296% | [15] 0.607% | [16] -33.3% | [17] -12.9%
inactive: [8] 17.7%

O=C1OCC2=C1C(c1ccccc1)c1cc3c(cc1N2CCO)OCO3 (stereo unspecified)
active: [5] 6.79% | [7] 3.99% | [9] -20.4% | [10] 1.16% | [12] 2.96% | [15] 7.22%
inactive: [1] 46.4% | [2] 63.3% | [3] 46.8% | [4] 52% | [6] 39.5% | [8] 23.1% | [11] 43.9% | [13] 23.6% | [16] 24.5% | [17] 23.3%

O=C1NN(C(=O)c2ccccc2)C(c2ccc(Cl)c(Cl)c2)=C/C1=C\c1ccccc1[N+](=O)[O-]
active: [1] 2.27% [6.75 µM] | [3] -18.6% [6.75 µM] | [11] -7.17% [6.75 µM] | [14] 8.91% [6.75 µM] | [16] -20.5% [6.75 µM] | [17] 4.6% [6.75 µM]
inactive: [2] 30.3% [6.75 µM] | [4] 12.2% [6.75 µM] | [5] 37.1% [6.75 µM] | [6] 19.3% [6.75 µM] | [8] 30.8% [6.75 µM] | [9] 17.7% [6.75 µM] | [10] 27.6% [6.75 µM] | [12] 58.5% [6.75 µM] | [13] 13.7% [6.75 µM]

Cc1cc(O)ccc1Sc1ccccc1[N+](=O)[O-]
inactive: [1] 82.5% | [2] 97.1% | [3] 99.6% | [4] 90% | [5] 101% | [6] 90.6% | [8] 80% | [9] 83% | [10] 98.7% | [11] 93.2% | [12] 57.7% | [13] 90.2% | [14] 118% | [15] 98.1% | [16] 97.5% | [17] 91.1%

Cc1nc(N)nc2c1CCC(Nc1ccccc1)S2 (stereo unspecified)
inactive: [1] 113% | [2] 103% | [3] 100% | [4] 114% | [5] 109% | [6] 111% | [7] 108% | [8] 103% | [9] 104% | [10] 101% | [12] 101% | [13] 102% | [14] 104% | [15] 97% | [16] 104% | [17] 110%

S=C(Nc1ccc(Cl)cc1)Nc1ccc(Cl)cc1 (tested in a mixture with another compound)
active: [1] 9.87% | [2] 1.13% | [5] -0.571% | [12] 3.6% | [14] 7.15% | [15] 0.154%
inactive: [3] 12.5% | [4] 10.5% | [6] 16.2% | [8] 17.4% | [10] 11.6% | [11] 12.8% | [13] 11.8% | [16] 17.8%

C[N+](C)(C)CCCCCCCCCC[N+](C)(C)C
inactive: [1] 96% | [2] 98.7% | [3] 117% | [4] 87.2% | [5] 106% | [6] 91.5% | [7] 105% | [9] 98.4% | [10] 88.6% | [11] 78.7% | [12] 103% | [13] 95.8% | [14] 91% | [15] 106% | [16] 105% | [17] 103%

O=C(CCCN1CCC(O)(c2ccc(Br)cc2)CC1)c1ccc(F)cc1
inactive: [1] 73.4% | [2] 79.3% | [3] 80% | [4] 64.7% | [5] 86% | [6] 74% | [7] 90% | [9] 74% | [10] 70.5% | [11] 60.6% | [12] 65.4% | [13] 78.1% | [14] 70.4% | [15] 38.9% | [16] 71% | [17] 83.5%

CCN(CC)c1ccc(/C=C2/NC(=O)NC2=O)cc1
inactive: [1] 74.1% | [2] 79.9% | [3] 33.2% | [4] 77% | [5] 33.7% | [6] 46.7% | [7] 19.3% | [10] 16.2% | [11] 38.9% | [13] 29% | [15] 20.2% | [16] 39.5% | [17] 20.5%
active: [8] -2.99% | [9] -31.9% | [12] -34.1% | [14] 6.89%

CCNC(=O)c1ccc2c(c1)nc(-c1ccc(Cl)cc1)n2-c1cc(C(C)(C)C)[nH]n1
active: [9] 9.67% | [12] -20.6%
inactive: [1] 76.5% | [2] 77.1% | [3] 63.9% | [4] 70.9% | [5] 26.9% | [6] 47.7% | [7] 21.5% | [8] 59.7% | [10] 51.7% | [11] 41.8% | [13] 42.7% | [14] 14.7% | [15] 15.3% | [16] 63.4% | [17] 38.9%

O=C(Nc1ccc(Br)cc1)c1ccc(Cl)c(Cl)c1
active: [1] -6.3% | [10] 5.65% | [17] 9.99%
inactive: [2] 89.3% | [3] 72% | [4] 28.8% | [5] 63.7% | [7] 16% | [8] 79.6% | [9] 36.6% | [11] 60.6% | [12] 31.4% | [13] 34.7% | [14] 20.1% | [15] 20.8% | [16] 67.7%

O=C(c1ccc(OCCN2CCCCC2)cc1)c1c(-c2ccc(O)cc2)sc2cc(O)ccc12
inactive: [1] 82.9% | [2] 86.8% | [3] 124% | [4] 72.8% | [5] 100% | [6] 76.1% | [7] 91.8% | [9] 91.5% | [10] 65.5% | [11] 66.4% | [12] 90.5% | [13] 98.2% | [14] 31.9% | [15] 76.2% | [16] 103% | [17] 103%

O=C1C=CN2C(=O)CC=CC2[C@@H]1O (stereo partly specified)
inactive: [1] 96.4% | [2] 114% | [3] 121% | [4] 110% | [5] 104% | [6] 118% | [8] 121% | [9] 106% | [10] 90.4% | [11] 102% | [12] 124% | [13] 111% | [14] 96.5% | [15] 96.5% | [16] 114% | [17] 105%

C=C(COC(C)=O)[C@H]1CC/C(C)=C/CC/C(C)=C/CC[C@@]2(C)O[C@H]2C1
inactive: [1] 180% | [2] 103% | [3] 99.2% | [4] 115% | [5] 125% | [6] 103% | [7] 121% | [8] 108% | [9] 102% | [10] 109% | [11] 105% | [12] 113% | [13] 112% | [14] 91.1% | [15] 98.2% | [16] 112% | [17] 98.6%

— PubChem BioAssay (NCI)
